Rows were chosen to be rich in hits. Some 2.3% of all compounds tested hit in one or more screens of this group.
DENV2 CPE rescue – inhibitors of DENV2 cytopathic effect. 350,000 compounds, 1.7% hits. CPE inhibition, % at 9.99 µM. DENV2-infected cells, cytopathic effect rescue, plate reader; in the data active = CPE inhibition above about 20%, passing the limit was not always enough; inconclusive = no clear call, values can overlap the other calls; tested in BHK-21 cells;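 note: 0% = median of neutral control wells and 100% = median of positive control wells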
ERp5 inh – blocks human ERp5 reductase activity on insulin; 350,000 compounds, 0.05% hits; Q15084; ERp5 insulin aggregation, absorbance 650 nm, 90 min; inhibition, % at 9.99 µM;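 active = mean replicate inhibition above about 25%, with every replicate also reaching it, limit read from the data, passing the limit was not always enough; inconclusive = only one of those two criteria met; inactive = neither criterion met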
SIRT5 block – inhibitors of human sirtuin-5 desuccinylase. Q9NXA8. Purified SirT5, succinyl-peptide AMC, trypsin-coupled fluorescence. inhibition, % at 15 µM. 330,000 compounds, 1.1% hits. AID 652115; in the data active = inhibition above about 15%; inconclusive = no clear call, values can overlap the other calls
Rtt109 HAT inh – C. albicans Rtt109 histone acetyltransferase inhibition | Q5AAJ8 | inhibition, % at 34.9 µM | 330,000 compounds, 0.16% hits | AID 540336 | purified Rtt109/Vps75, ThioGlo CoA-SH fluorescence, 4 h;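 active = inhibition of at least 50% in every replicate; inconclusive = best replicate reaches 50% inhibition but some replicates fall short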
Target sequence (Q5AAJ8 whole entry, looked up): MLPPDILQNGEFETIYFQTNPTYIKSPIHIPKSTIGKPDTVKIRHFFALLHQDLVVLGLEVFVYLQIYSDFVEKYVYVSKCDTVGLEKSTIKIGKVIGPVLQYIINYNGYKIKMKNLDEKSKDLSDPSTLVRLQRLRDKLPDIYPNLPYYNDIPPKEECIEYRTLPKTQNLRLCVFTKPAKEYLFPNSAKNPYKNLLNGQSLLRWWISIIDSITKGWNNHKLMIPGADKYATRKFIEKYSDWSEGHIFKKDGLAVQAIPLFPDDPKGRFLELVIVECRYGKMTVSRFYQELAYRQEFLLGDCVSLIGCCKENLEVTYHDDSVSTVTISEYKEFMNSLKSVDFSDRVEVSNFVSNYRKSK
PDI inh – PDI (human) enzyme inhibition; AID 588391; inhibition, % at 10 µM; P07237; 350,000 compounds, 0.052% hits; PDI insulin aggregation turbidity, A650, 90 min;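 active = mean inhibition across replicates of 30% or more, whatever share of single replicates reach that level; inconclusive = mean inhibition below 30% while every single replicate reaches 30%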
Active calls of the source: *; ? = inconclusive; . = not tested or not shown.

SMILES	DENV2 CPE rescue	ERp5 inh	SIRT5 block	Rtt109 HAT inh	PDI inh
COc1ccccc1N1CCN(C2CCCN(C(=O)c3cccc(-c4ccco4)c3)C2)CC1 (configuration not stated)	44*	-13	-5	18	5
CCN(CC(=O)Nc1c(F)cccc1F)C(=O)c1ccc2c(c1)NC(=O)C(C)S2 (configuration not stated)	-7	2	27*	5	18
O=C(NCC1CCCCC1)[C@@H]1[C@@H](CO)[C@@H]2Cn3c(ccc(-c4cccnc4)c3=O)[C@H]1N2	106*	-5	-37	.	.
Nc1cc(S(=O)(=O)O)cc([N+](=O)[O-])c1O	4	-10	30*	3	-3
C[C@@H]1CN([C@@H](C)CO)C(=O)c2cc(/C=C/c3ccccc3)cnc2O[C@@H]1CN(C)C(=O)c1ccc2c(c1)OCO2	?	-4	-24	.	.
CCC(=O)N1C[C@H](C)[C@H](OC)CN(C)C(=O)c2cc(NC(=O)C3CCCCC3)ccc2OC[C@H]1C	3	2	-5	.	.
COc1ccc(S(=O)(=O)Nc2ccc3c(c2)C(=O)N([C@@H](C)CO)C[C@@H](C)[C@@H](CN(C)C(=O)Cc2ccccc2)OCCCC[C@@H](C)O3)cc1	21*	-2	4	.	.
COc1ccccc1-c1ccc2c(c1)O[C@@H](CN(C)Cc1ccc3c(c1)OCO3)[C@H](C)CN([C@@H](C)CO)S2(=O)=O	-2	-1	23*	.	.
CCOc1ccc(C=NNc2ccc(S(=O)(=O)Nc3ccccc3C(=O)O)cc2[N+](=O)[O-])cc1	5	0	20*	-2	2
CCN(CC)CCCn1c2c(c(SCC(=O)Nc3cc(C)cc(C)c3)nc1=O)CCC2	22*	-1	-2	.	0
C[C@H]1CCCCO[C@H](CN(C)S(=O)(=O)c2ccc(F)cc2)[C@@H](C)CN([C@@H](C)CO)C(=O)c2cc(NS(=O)(=O)c3cccs3)ccc2O1	-4	-3	9	.	.
Cc1ccc(S(=O)(=O)N2CCCCC2)cc1NC(=O)c1cc(=O)[nH]c2ccccc12	77*	-17	-1	2	0
CCCNC(=O)N[C@@H]1CC[C@@H](CCn2cc(C3CCCC3)nn2)O[C@H]1CO	33*	?	2	.	.
CCC(C)C(CO)NCCCn1cnc2c(SC)ncnc21 (configuration not stated)	-5	1	26*	.	17
C[C@H](CO)N1C[C@H](C)[C@@H](CN(C)S(=O)(=O)c2ccc(Cl)cc2)Oc2ccc(NC(=O)Nc3ccc(C(F)(F)F)cc3)cc2CC1=O	-1	3	1	.	.
O=C1Nc2ccccc2C(=O)N(C2CCCC2)C1C(=O)NC1CC1 (configuration not stated)	35*	-1	-1	.	.
Cc1ccccc1C(=O)NCC(=O)NNC(=O)CCN1CCN(c2ccccc2)CC1	-6	14	1	-4	-1
COc1ccc(C)cc1N(CC(=O)Nc1ccc(S(=O)(=O)N2CCOCC2)cc1)S(C)(=O)=O	24*	0	-2	9	-13
COc1ccc(CN(C)C[C@@H]2Oc3ccc(N(C)C)cc3CC(=O)N([C@H](C)CO)C[C@H]2C)cc1	7	-8	-1	.	.
C[C@@H]1CN([C@@H](C)CO)C(=O)Cc2cc(NC(=O)Nc3cccc4ccccc34)ccc2O[C@H]1CN(C)C(=O)Nc1cccc2ccccc12	45*	-3	2	.	.
Oc1ccc(NC(=S)Nc2ccc(F)cc2)cc1	-5	2	5	-1	0
CS(=O)(=O)N1c2ccccc2[C@]2([C@@]34C[C@H]5C(=O)N[C@@H](Cc6ccccc6)C(=O)N5[C@@H]3N(S(C)(=O)=O)c3ccccc34)C[C@H]3C(=O)N[C@@H](Cc4ccccc4)C(=O)N3[C@H]12	-11	0	33*	.	.
Cc1noc(C)c1NC(=O)N(C)C[C@H]1OCCCC[C@H](C)Oc2ccc(NS(=O)(=O)c3c(C)noc3C)cc2C(=O)N([C@H](C)CO)C[C@@H]1C	34*	-3	-1	.	.
COc1ccc(S(=O)(=O)N(C)C[C@@H]2Oc3ccc(NS(=O)(=O)c4ccc(F)cc4)cc3CC(=O)N([C@@H](C)CO)C[C@H]2C)cc1	.	-1	5	.	.
Cc1c(Cl)ccc(S(=O)(=O)N2CCN=C2c2ccccc2)c1Cl	.	.	.	-2	-4
SMILES	DENV2 CPE rescue	ERp5 inh	SIRT5 block	Rtt109 HAT inh	PDI inh
C[C@H]1CCCCO[C@@H](CN(C)S(=O)(=O)c2cccs2)[C@@H](C)CN([C@@H](C)CO)C(=O)c2cc(NS(=O)(=O)c3cn(C)cn3)ccc2O1	9	3	-7	.	.
O=C(NCc1ccccn1)[C@@H]1[C@@H](CO)[C@@H]2Cn3c(cccc3=O)[C@H]1N2CC1CCCCC1	4	1	0	.	.
C[C@@H]1CCCCO[C@@H](CN(C)C(=O)c2ccncc2)[C@H](C)CN([C@@H](C)CO)C(=O)c2cc(NS(C)(=O)=O)ccc2O1	-3	-6	5	.	.
COc1ccccc1N1CCN(C2CCCN(C(=O)c3ccoc3C)C2)CC1 (configuration not stated)	-1	-4	-3	-7	4
Cc1ccc(S(=O)(=O)N(C)C[C@H]2OCCCC[C@H](C)Oc3ccc(NS(=O)(=O)c4ccc(F)cc4)cc3C(=O)N([C@H](C)CO)C[C@H]2C)cc1	0	0	25*	.	.
CC(C)NC(=O)Nc1ccc2c(c1)C(=O)N([C@H](C)CO)C[C@H](C)[C@H](CN(C)C(=O)Nc1ccc3c(c1)OCO3)O2	0	10	-5	.	.
C[C@H]1CN([C@@H](C)CO)C(=O)c2cc(Br)cnc2O[C@@H]1CN(C)Cc1ccccn1	-2	2	1	.	.
CN(C)C(=O)c1cccc(-c2ccc([C@@H]3[C@@H](C#N)N(C(=O)C4CCCC4)[C@H]3CO)cc2)c1	9	2	4	.	.
C[C@@H]1CN([C@@H](C)CO)S(=O)(=O)c2ccc(C#CC3CCCC3)cc2O[C@H]1CN(C)C	22*	-4	2	.	.
Cc1ccc(S(=O)(=O)Nc2ccc3c(c2)C(=O)N([C@@H](C)CO)C[C@@H](C)[C@@H](CN(C)C(=O)Nc2cccc4ccccc24)OCCCC[C@H](C)O3)cc1	4	-1	-1	.	.
CCOC(=O)[C@H]1[C@H]2COc3cc(OC)ccc3[C@@H]2N2C(=O)CN(Cc3ccco3)C(=O)[C@@]12C	30*	13	0	10	3
CO[C@H]1CN(C)C(=O)c2cc(NC(=O)C3CCC3)ccc2OC[C@H](C)N(Cc2cccnc2)C[C@H]1C	0	4	4	.	.
Cc1noc(C)c1S(=O)(=O)N(C)C[C@@H]1OCCCC[C@H](C)Oc2ccc(NC(=O)NC(C)C)cc2C(=O)N([C@H](C)CO)C[C@H]1C	86*	-2	8	.	.
O=C(NCC[C@@H]1CC[C@H](NS(=O)(=O)c2cccc(F)c2)[C@@H](CO)O1)c1cnccn1	-1	-1	5	.	.
C[C@H]1CCCCO[C@H](CN(C)C(=O)Nc2ccc3c(c2)OCO3)[C@@H](C)CN([C@@H](C)CO)C(=O)c2cc(NC(=O)Cc3ccccc3)ccc2O1	27*	.	.	.	.
O=C(CCN1CCCCC1)NCC[C@H]1CC[C@H](NC(=O)C2CCC2)[C@@H](CO)O1	23*	-2	0	.	.
C[C@@H]1CN([C@@H](C)CO)S(=O)(=O)c2ccc(C#CC3CCCC3)cc2O[C@@H]1CN(C)C	18	-5	7	.	.

Screens from PubChem.
